This passage reports activation factor and activity change, negative = activation results from PubChem BioAssay AID434970 (Sanford-Burnham Center for Chemical Genomics, 2010).

Structures are written as SMILES. Out of some 11,000 compounds screened, about 310 (2.8%) were called active. This is one part of a sample in which actives are shown more often than they occur. Rule as the data show it: active = activity change below about -85%; inactive = the rest.

The test relates to intestinal alkaline phosphatase [Mus musculus]. Put plainly: activators of mouse IAP, confirmation, biochemical, luminescence, single concentration (AID 434970). The settings on record: purified mouse IAP, CDP-Star luminescence, 30 min, at 10 µM; activation factor: measured here: IAP activation factor, stronger effect = higher value; activity change, negative = activation: stronger effect = lower value.
Consider `Cc1cc(C(F)F)nn1CC(=O)N1CCSCC1`, for which the activation factor came to 0.984 and the activity change, negative = activation was 1.65% (inactive).

In the case of `COc1ccc(CCNC(=O)c2ccc(Cl)cc2Cl)cc1`, the activation factor was found to be 1.19 and the activity change, negative = activation is -18.9% (inactive).

As for `CCCN1C(=O)c2ccc(C(=O)NC3CCCCC3)cc2C1=O`, the activation factor worked out at 1.07 and the activity change, negative = activation was -6.9% (inactive).

For `COc1ccc(C(=O)OC(C(=O)c2ccccc2)c2ccccc2)cc1` (stereo not drawn), the activation factor came out at 0.982 and the activity change, negative = activation is 1.8% (inactive).

On to `Cc1cc(C)cc(NC(=S)NCCN(C2CCCCC2)C2CCCC2)c1`, for which the activation factor was 1.28 and the activity change, negative = activation is -28.3% (inactive).

In the case of `Cn1nnnc1SCC(=O)Nc1ccc(Oc2ccccc2)cc1`, the activation factor amounted to 0.952 and the activity change, negative = activation is 4.85% (inactive).

In the case of `O=C(NCCOc1ccccc1F)Nc1ccc(Br)cc1`, the activation factor stood at 1.46 and the activity change, negative = activation was -45.9% (inactive).

On to `Cc1ccc(SCCNC(=S)Nc2ccc(C)c(C)c2)cc1`, for which the activation factor is 1.46 and the activity change, negative = activation is -45.9% (inactive).

`NC(=O)CSc1nnc(-c2cccnc2)n1CCc1ccccc1`: the activation factor is 0.957 and the activity change, negative = activation is 4.35% (inactive).

`COc1cc(NC(=O)C(Cc2ccccc2)n2cccc2)cc(OC)c1` (stereo not drawn): the activation factor worked out at 1.12 and the activity change, negative = activation is -12.3% (inactive).

Regarding `Cc1cc(Cn2nc(-c3ccccc3)cc2C(=O)NCc2cccc(C(F)(F)F)c2)on1`, the activation factor stood at 2.25 and the activity change, negative = activation is -125% (active).

Turning to `CC(C)C(=O)Nc1ncc(C(F)(F)F)cc1Cl`, the activation factor stood at 1.02 and the activity change, negative = activation was -2.1% (inactive).

With `S=C(NCc1cccc(Cl)c1)NC1CCCCC1`, the activation factor came out at 1.14 and the activity change, negative = activation was -14.3% (inactive).

As to `Cc1ccc(Nc2c3c(nc4ncnn24)CC(C)CC3)cc1` (stereo not drawn), the activation factor was 1.02 and the activity change, negative = activation was -2.1% (inactive).

On to `C[C@@H]1CN([C@@H](C)CO)C(=O)c2cccc(NC(=O)Nc3ccc(F)cc3)c2O[C@@H]1CN(C)Cc1ccc(Oc2ccccc2)cc1`, for which the activation factor is 2.17 and the activity change, negative = activation is -117% (active).

`Cc1ccc(NC(=O)C(=O)NNC(=O)c2ccccc2C)cc1Cl`: the activation factor turned out to be 0.889 and the activity change, negative = activation is 11.1% (inactive).

For `CC[C@]12c3[nH]c4ccc(Cl)cc4c3CCN1C(=O)[C@@H](CC(=O)NCC13CC4CC(CC(C4)C1)C3)C[C@@H]2C(=O)N1CCN(C(=O)c2ccco2)CC1`, the activation factor worked out at 1.1 and the activity change, negative = activation was -9.55% (inactive).

With `CCOC(=O)Cn1cnc([N+](=O)[O-])n1`, the activation factor worked out at 0.92 and the activity change, negative = activation was 8% (inactive).

As for `CCOc1ccccc1NC(=O)N1C2CCCC1CC(NC(=O)C1CC1)C2` (stereo not drawn), the activation factor was found to be 1.05 and the activity change, negative = activation is -5.1% (inactive).

In the case of `C#CCOCCOCCOCCNc1nc(N2CCN(C(=O)CCCCCCCCCCNC(=O)Cn3cc(C[C@@H](C)O)nn3)CC2)nc(N2CCN(C(=O)CCCCCCCCCCNC(=O)[C@@H]([C@H](C)CC)n3cc(CCCCCN)nn3)CC2)n1`, the activation factor amounted to 5.59 and the activity change, negative = activation was -459% (active).

Take `COc1cccc(Cn2cnc3c(NS(=O)(=O)c4ccc(Cl)cc4Cl)c(C)c(C)cc32)c1`: the activation factor stood at 0.985 and the activity change, negative = activation was 1.45% (inactive).

`CC[C@]1(C(=O)OC)[C@H]2C(=O)N(C)C(=O)[C@H]2[C@H]2CN(C)C(=NC3CCCCC3)N21`: the activation factor amounted to 0.984 and the activity change, negative = activation is 1.6% (inactive).

As to `C#CCOCCOCCOCCNc1nc(N2CCN(C(=O)CCCCCCCCCCNC(=O)[C@H]([C@@H](C)CC)n3cc(CCCCN=C(N)N)nn3)CC2)nc(N2CCN(C(=O)CCCCCCCCCCNC(=O)[C@H](CO)n3cc(CCCSC)nn3)CC2)n1`, the activation factor was 15.4 and the activity change, negative = activation was -1440% (active).

Regarding `CCn1ncc(CN2CCC(C(=O)Nc3cccc(-c4cccc(F)c4)c3)CC2)c1C`, the activation factor is 2.83 and the activity change, negative = activation was -183% (active).

On to `COc1ccc(-c2noc(CCCC(=O)NCCc3ccccc3)n2)cc1OC`, for which the activation factor came out at 0.998 and the activity change, negative = activation is 0.25% (inactive).

As for `COc1ccc(C(=O)Nc2ccc(S(=O)(=O)N3CCCCC3)cc2)cc1`, the activation factor is 1.11 and the activity change, negative = activation is -11% (inactive).

As for `CCOC(=O)C1=CN(Cc2ccco2)S(=O)(=O)NC1c1cccc(OC)c1` (stereo not drawn), the activation factor stood at 0.986 and the activity change, negative = activation was 1.35% (inactive).

Turning to `Cc1oc(-c2ccccc2F)nc1CN1CCC(C(=O)NC2CCCc3ccccc32)CC1` (stereo not drawn), the activation factor amounted to 1.12 and the activity change, negative = activation is -12.4% (inactive).

As to `CCn1c(CNc2ccc(OC)cc2)nnc1SCC(=O)Nc1ccc(F)cc1`, the activation factor was found to be 1.08 and the activity change, negative = activation was -7.7% (inactive).

With `OC[C@@H]1[C@@H](c2ccccc2)C(c2ccc(F)cc2)=NN1c1ccccc1`, the activation factor turned out to be 1.65 and the activity change, negative = activation was -64.5% (inactive).

As for `CCOC(=O)c1c(N)sc(C(N)=O)c1C`, the activation factor is 1.01 and the activity change, negative = activation is -0.6% (inactive).

For the compound `CCOC(=O)c1ccc(N2CCN(c3ccccc3F)CC2)c(NC(=O)Nc2cccc(OC)c2)c1`, the activation factor was found to be 4.62 and the activity change, negative = activation is -362% (active).

In the case of `COc1ccc(NC(=O)N(C)C[C@H]2Oc3ccc(NC(=O)NC4CCCCC4)cc3C(=O)N([C@H](C)CO)C[C@@H]2C)cc1`, the activation factor stood at 1.61 and the activity change, negative = activation is -60.9% (inactive).

Regarding `COc1ccccc1C(=O)N1CCN=C1c1ccccc1`, the activation factor stood at 0.974 and the activity change, negative = activation was 2.55% (inactive).

Take `Fc1ccc(CNC(=S)Nc2cccc(C(F)(F)F)c2)cc1`: the activation factor was 1.28 and the activity change, negative = activation was -27.5% (inactive).

As to `COc1ccccc1C(=O)Nc1ccc(CN2CCCCC2)cc1`, the activation factor is 0.94 and the activity change, negative = activation was 6% (inactive).

With `O=C(NCc1cccc2ccccc12)Nc1ccccc1`, the activation factor was 1.74 and the activity change, negative = activation is -74.1% (inactive).

In the case of `O=C(Nc1nnc(SCc2ccccc2Cl)s1)C1COc2ccccc2O1` (stereo not drawn), the activation factor was 0.965 and the activity change, negative = activation is 3.5% (inactive).

Consider `CC[C@H](C)Cc1cn([C@@H](CCCCNC(=O)OC(C)(C)C)C(=O)NCCCCCCCCCCC(=O)N2CCN(C(=O)OC(C)(C)C)CC2)nn1`, for which the activation factor amounted to 1.57 and the activity change, negative = activation was -56.9% (inactive).
